Screens (PubChem)
TGFb SMAD3 inh – TGF-b pathway inhibition; HepG2 CAGA-GFP TGF-b/SMAD3 reporter, GFP fluorescence, 18 h; TGF-beta stimulated, 500 pg/mL final; 1.2% of 410,000 active; AID 588855; Potency, µM (highest dose often 46.1 µM), without a hit: top-dose activity, negative = inhibition, most hits filed as inhibitors; further: on the % scale 0 is the no-effect control and ±100 the full control effect; nearly all actives have a fitted effect of over 65% in size
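HEPG2 CAGA-GFP, 1000 cells/well; 2 h settle, 37 C; cpd via pin tool; TGF-b 500 pg/mL final; 18 h, 37 C; GFP imaging ex488/em500-530; %Activity normalised to -TGF-b and +DMSO controls; CRC fit, curve class.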
ATXN2 expr inh – reduces ATXN2 reporter expression in HEK-293 cells | Potency, µM (series often up to 57 µM), without a hit: top-dose activity change, negative = inhibition, usual class: inhibitors | HEK-293 ATXN2-luciferase reporter, luminescence, 24 h | 0.72% of 360,000 active; further: on the % scale 0 is the no-effect control and ±100 the full control effect; nearly all actives have a fitted effect of over 55% in size
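ATXN2-luciferase reporter cells (luciferase flanked by upstream and downstream ATXN2 gene portions) were treated 24 h at 37 °C with compounds at up to 57 uM. SteadyGlo luminescence gave expression; GF-AFC fluorescence gave viability.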
RORgamma inh – blocks mouse ROR gamma transcriptional activity; P51450; Drosophila S2 Gal4-RORgamma UAS-luciferase reporter, 20 h; Potency, µM (doses to about 53.6 µM), inactives show at the highest dose activity change, negative = inhibition, most hits filed as inhibitors; 5.4% of 310,000 active; AID 2551; further: on the % scale 0 is the no-effect control and ±100 the full control effect; nearly all actives have a fitted effect of over 60% in size
Target sequence (P51450 whole entry, looked up, the tested form may be a part): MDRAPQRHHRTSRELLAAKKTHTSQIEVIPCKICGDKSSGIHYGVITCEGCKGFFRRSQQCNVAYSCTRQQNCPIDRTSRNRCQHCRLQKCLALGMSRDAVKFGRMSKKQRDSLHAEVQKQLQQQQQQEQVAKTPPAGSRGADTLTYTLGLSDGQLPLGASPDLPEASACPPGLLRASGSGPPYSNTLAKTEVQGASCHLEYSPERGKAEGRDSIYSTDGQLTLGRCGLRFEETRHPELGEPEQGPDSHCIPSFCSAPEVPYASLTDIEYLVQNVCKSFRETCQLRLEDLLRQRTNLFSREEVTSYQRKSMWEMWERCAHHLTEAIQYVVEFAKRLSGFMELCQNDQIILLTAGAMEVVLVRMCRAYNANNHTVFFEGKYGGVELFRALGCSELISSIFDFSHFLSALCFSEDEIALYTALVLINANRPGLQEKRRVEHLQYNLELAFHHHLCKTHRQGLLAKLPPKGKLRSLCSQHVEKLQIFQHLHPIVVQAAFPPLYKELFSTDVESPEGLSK
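Compounds are pin-transferred onto Drosophila Schneider cells expressing a copper-inducible Gal4–ROR gamma transactivation domain fusion. After 1 hr, copper sulfate is added to 700 uM final; luciferase is read 20 hr later.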
Gal4-VP16 FLuc – inhibits Gal4-VP16 luciferase reporter, ROR gamma counter-screen | Drosophila S2 Gal4-VP16 UAS-luciferase, luminescence, 20 h | Potency, µM (doses to about 53.6 µM), without a hit: at the top dose activity, negative = inhibition, hits mostly inhibitors | 3.5% of 310,000 active | AID 2546;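 further: Gal4-VP16 expression switched on by copper sulfate through the metallothionein promoter; on the % scale 0 is the no-effect control and ±100 the full control effect; nearly all actives have a fitted effect of over 50% in size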
HepG2 tox – HepG2 cytotoxicity, counter-screen for TGF-b inhibitors. 0.76% of 410,000 active. Potency, µM (highest dose often 46.1 µM), for the others: at the highest dose activity change, negative = cytotoxicity, usual class: cytotoxic. AID 588856. HepG2 CAGA-GFP viability, ATP luminescence, 18 h
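CellTiter-Glo luminescence gave cytotoxicity after 18 hours at 37 degrees C. The cells were HepG2 CAGA-GFP in 1% FBS DMEM, stimulated with 500 pg/mL TGF-beta after compound addition. %Activity was normalised to no-cell wells (complete cell-killing) and DMSO (no toxicity), and curves were fitted and classified.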
ATXN viability – viability counter-screen for ATXN expression inhibitors; 0.49% of 400,000 active; Potency, µM (highest dose often 56.7 µM), usual class: cytotoxic; S2 cells (HEK-293 line with an ATXN2-luciferase reporter) viability, CellTiter-Fluor protease fluorescence, 24 h; further: nearly all actives have a fitted effect of over 40% in size
* marks the source's active call; other numbers are inactive results; i = inactive; ? = inconclusive; · = not tested or not shown; [ ] = another dose, or the depositor's remark. Rows were chosen to be rich in hits. Some 6.3% of all compounds tested hit in one or more screens of this group. The call rests on the fitted dose curve; in most records, active means well fitted curve in the direction sought with a large enough effect; inconclusive means small, poorly fitted or top-dose-only effect, or another doubt; inactive means no such curve, though single readings can be large; an effect the other way counts as inactive or inconclusive. Potency means the concentration at half of the fitted maximal effect.

SMILES | TGFb SMAD3 inh | ATXN2 expr inh | RORgamma inh | Gal4-VP16 FLuc | HepG2 tox | ATXN viability
CO[C@@H](C(=O)N1Cc2[nH]nc(NC(=O)c3ccc(N4CCN(C)CC4)cc3)c2C1)c1ccccc1 | · | 27µM* | · | · | · | ·
Cc1cc(NCc2ccccc2)n2ncc(-c3ccccc3)c2n1 | 20% | 181% | -27% | -4% | 3% | i
COc1ccc(/C=N/NC(=O)Cc2cccs2)cc1 | -7% | · | -3% | 10% | -11% | i
O=C(N/N=C(\c1ccccc1)c1ccccn1)c1cccc([N+](=O)[O-])c1 | ? | · | 0.45µM* | -13% | -1% | ?
CC1CCCCC1NC(=S)NC(=O)c1sc2ccccc2c1Cl (stereo not drawn) | 2% | 18% | -9% | 6% | 2% | i
COc1ccc(/C=C/C(=O)c2cc(Br)ccc2OC(=O)c2ccco2)cc1OC | -1% | 4%[11.3 µM] | ? | ? | 9% | i
COc1ccc(/C=C2\SC(=S)N(CCCC(=O)Nc3ccc(O)cc3)C2=O)cc1 | ? | -16% | 1.4µM* | 1µM* | -32% | i
CCCCCCCCN1C(=O)[C@H](CC(=O)NCc2ccc(OC)c(OC)c2)C[C@@]2(C(=O)OCC)CCCC=C12 | · | ? | · | · | · | 14µM*
O=C1c2cccc3c([N+](=O)[O-])ccc(c23)C(=O)N1O | -22% | · | ? | 13µM* | -12% | i
O=C(c1cccs1)N1CCN(C(=O)c2cccs2)C1=S | 6.3µM* | ? | · | · | -50% | ·
O=C1c2[nH]nc(-c3ccccc3O)c2C(c2cccc(Cl)c2)N1Cc1ccco1 (stereo not drawn) | ? | -11% | ? | ? | 11µM* | ?
CC(C)c1ccc(OCc2cccc(C(=O)N/N=C/c3cccnc3)c2)cc1 | -9% | 11µM* | -5% | -23% | -32% | i
N#Cc1ccc(C(=O)Nc2nc3ccccc3[nH]2)cc1 | -10% | 12% | 3.5µM* | 7.1µM* | -25% | i
CC1=NN(C(N)=S)C(=O)C1N=Nc1ccc([N+](=O)[O-])cc1 (stereo not drawn) | -23% | 24% | 0.16µM* | 1.3µM* | 5% | i
O=C(CCl)Nc1cccc(S(=O)(=O)N2CCCCCC2)c1 | ? | ? | 35µM* | ? | -65% | 25µM*
COc1cccc(CNC(=O)c2c(OC)cc(=O)n3c2CCN(C(=O)c2cc(C)ccc2C)CC3)c1 | · | · | · | · | · | i
Cc1ccc(S(=O)(=O)NCC(Nc2cccc(Cl)c2)c2ccccc2)cc1 (stereo not drawn) | 11µM* | ? | · | · | 18µM* | i
COc1ccccc1C1CN(CCNC(=O)c2cscn2)Cc2ccccc2O1 (stereo not drawn) | · | · | · | · | · | i
COc1ccc2nc(NC(=O)CSc3ccccc3)sc2c1 | -9% | 0% | 1.6µM* | -14% | -8% | i
O=C1C2CCCN2C(=S)N1C1CCCCC1 (stereo not drawn) | ? | · | 21% | -9% | -15% | i
Cc1nc2ccccc2n1CC(O)COc1ccccc1Cl (stereo not drawn) | -22% | -39% | ? | 18µM* | -9% | i
CCN1CCCC1CNC(=O)c1cnn(-c2nccc(-c3ccco3)n2)c1C1CC1 (stereo not drawn) | · | · | · | · | · | i
Cc1nnn(-c2nonc2N)c1C(=O)N/N=C/c1cccc2ccccc12 | -11% | ? | -116% | 13µM* | -20% | i
CCc1ccccc1NC(=O)CSc1nnc(CC)c(CC)n1 | 0% | · | · | · | 3% | ·
CNC(=S)NNC(=O)COc1ccc(C)c(C)c1 | 16% | 33% | 6.3µM* | 7.1µM* | -15% | i
SMILES | TGFb SMAD3 inh | ATXN2 expr inh | RORgamma inh | Gal4-VP16 FLuc | HepG2 tox | ATXN viability
Cc1cnc(-n2ncc(C(=O)N(C)Cc3cccc4ncccc34)c2C(C)C)nc1-c1ccc(F)cc1 | · | · | · | · | · | i
CCn1c(SC(C)C)nnc1-c1cc(-c2ccccc2)sc1N | ? | -2% | 6.3µM* | 7.1µM* | -24% | i
Cc1ccc(-n2c(=S)[nH]c3sc4c(c3c2=O)CCC4)cc1 | 23% | -12%[11.3 µM] | 1.1µM* | 3.5µM* | -36% | i
COc1cccc(Cn2c(=O)c(-c3ccc(Cl)cc3)nc3cncnc32)c1 | · | · | -9% | 0% | · | ·
CN(C(=O)CSc1nc(-c2ccccc2)no1)c1ccc(F)cc1 | -13% | 8% | · | · | 1% | i
COc1ccccc1-c1noc(CCC(=O)Nc2ccc(C)cc2C)n1 | 15% | 3% | · | · | -3% | i
COc1cccc(C(=O)NNC(=O)Cc2ccc(Cl)cc2)c1 | 7% | 5% | 21%[10 µM] | -1% | -16% | i
Cc1ccc(NS(=O)(=O)c2ccc(NC(=O)C3CC3)cc2)c(C)c1 | ? | -24% | 82% | 25µM* | -1% | i
COc1ccc(OCc2ccc(-c3nc(C#N)c(NCc4ccc(F)cc4)o3)o2)cc1 | ? | -17% | · | · | -31% | i
NNC(=O)COc1cccc(C(F)(F)F)c1 | 0% | -13% | 8.9µM* | -1% | 3% | i
c1ccc2c(c1)Cn1nc(Cc3nc4c(s3)CCCC4)nc1-2 | ? | 30% | 14µM* | 0% | 5% | i
CCN(CC)S(=O)(=O)c1ccc(C(=O)Nc2nnc(NC(=S)Nc3ccccc3)s2)cc1 | -4% | 22% | ? | ? | -14% | i
Cc1nn(C)c(C)c1CN(Cc1nc(CCC(C)C)no1)C(C)C | ? | -26%[11.3 µM] | 7.1µM* | 4µM* | -21% | ?
COc1ccc(NC(=S)NCc2ccc3c(c2)OCO3)cc1 | 6% | 3% | 13µM* | ? | 4% | i
Oc1ccccc1C1OCC2(CO1)COC(c1ccccc1O)OC2 (stereo not drawn) | -15% | 7% | 20% | -11% | -30% | i
Cc1ccc(-n2c3nc(=O)n(C)c(=O)c-3cc3ccccc32)cc1 | 3% | 11% | -1% | 5% | -2% | ·
O=C(N/N=C/c1cc([N+](=O)[O-])cc([N+](=O)[O-])c1O)/C(=C\c1cccs1)NC(=O)c1ccccc1 | -1% | -7% | 11µM* | ? | 23% | i
C/C(Cn1cnc([N+](=O)[O-])n1)=N/NC(=O)COc1ccccc1Cl | 1% | · | -35% | ? | -24% | i
O=C(N/N=C/c1sc(=O)n(-c2ccccc2)c1Cl)c1ccncc1 | 2% | · | 7.1µM* | 11µM* | 9% | i
COc1ccc(NC(=O)c2nc(S(=O)(=O)Cc3ccc(C)cc3)ncc2Cl)cc1 | · | · | · | · | 8.9µM* | ·
CCCOc1cccc(-c2cc(C(=O)NN)c3ccccc3n2)c1 | 8% | ? | 11µM* | ? | -7% | i
S=C1NC2=C(CCCC2=C2SCCCS2)C(c2ccccc2)N1 (stereo not drawn) | -11% | 9% | ? | 7.9µM* | -4% | i
c1ccc(-c2n[nH]c(-c3ccccn3)n2)cc1 | -1% | 26% | 1.1µM* | 1.1µM* | -38% | i
